# Screens from PubChem BioAssay.
# Pf Dd2 inh – blocks in vitro growth of P. falciparum Dd2; 120,000 tested, 4.3% active; P. falciparum Dd2 growth, SYBR Green, 72 h; AID 1347417; Potency, µM (doses to about 28.9 µM), for the others: top-dose activity, negative = inhibition, most hits filed as inhibitors; active = well fitted inhibition curve with a large enough effect;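 note: plate controls were DMSO vehicle for no effect and reference drug for full effect; nearly all actives have a fitted effect of over 65% in size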
#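 Infected erythrocytes (Dd2, 0.3% parasitemia, 2.5% hematocrit final) are added to compound in RPMI-1640/Albumax II medium, grown 72 h at 37C in low oxygen, then lysed with saponin/Triton-X containing SYBR Green and read by fluorescence.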
# An asterisk follows results filed as active; i = inactive; [ ] = another dose, or the depositor's remark. Only a selection was taken, and hits are over-represented in it overall. Potency is the fitted concentration of half-maximal effect.
SMILES,Pf Dd2 inh
Cc1ccc(-c2n[nH]c3c2C(c2cccc(O)c2)N(c2ccc(C(=O)O)cc2)C3=O)cc1 (centres undefined),20.6%
Cc1cc(F)ccc1-c1cccc(COc2cnc3c(ccn3CC(=O)O)c2)c1,i
COc1cc(CNC(=O)c2c(C)noc2-c2ccc(C(C)(C)C)cc2)cc(OC)c1,-14.4%
C#CCN(C)C[C@H]1CN2CC[C@H]1C[C@@H]2CNS(=O)(=O)c1cccs1,i
O=C(CSCc1cnn(-c2ccccc2)c1-n1cccc1)NCc1ccc(F)cc1,i
COCc1cc(C)nc2sc3c(c12)NC(c1ccc(O)c(OC)c1)N(c1ccccc1)C3=O (centres undefined),-8.8%
COc1ccc(C(=O)c2sc3nc(-c4ccc(C)cc4)cc(C(F)(F)F)c3c2N)cc1,6.2%
COc1ccccc1CNC(=O)c1ccc2c(c1)C(O)CCCCCN2C (centres undefined),i
COc1ccc(-c2cc(C[C@H]3CNCC[C@H]3CC(=O)NC(C)C)no2)cc1,i
Cc1nc(N2CCC(NC(=O)Cc3ccc(Cl)cc3)CC2)cc(C(F)(F)F)n1,i
COc1nnc(-c2ccc(N3CCCCC3)c(NC(=O)c3ccc(C)cc3)c2)c2ccccc12,-8.1%
CCc1ccc(-n2nc(CO)c(C(=O)NCc3cccs3)n2)cc1,21.1%
COc1ccc(OC)c(NC(=O)C(C)n2c(=O)cc(C)c3c(C)nn(-c4ccccc4)c32)c1 (centres undefined),17.1%
COc1ccc(C2Cn3nnc(-c4nc(-c5ccc(OC)c(F)c5)no4)c3CO2)cc1 (centres undefined),-23.5%
O=C(CSc1nnc(-c2ccccc2F)o1)Nc1ccccc1Cl,20.6%
CCC(=O)NCCC1CCN(C(=O)Nc2ccc(C)cc2)CC1,-5.5%
CC(=O)NC1(C)CN(Cc2ccc(-c3ccc(Oc4ccccc4)cc3)s2)C1,3.98µM*
COc1ccc(CNc2ncnc3onc(C)c23)cc1,-13.9%
C[S+](=O)([O-])c1ccc(-c2nc(C(=O)NCc3cccnc3)n3ccccc23)cc1,-13.9%
O=C(Cn1c(=O)n(Cc2ccc(C(=O)NCc3ccc4c(c3)OCO4)cc2)c(=O)c2ccccc21)Nc1ccc(F)cc1F,-11.7%
CCc1ccc(NC(=O)Cn2ccn3nc(-c4ccccc4)c(CO)c3c2=O)cc1,i
Cc1nc(N2CCN(C(=O)Cc3ccc(Cl)cc3)CC2)cc(C(F)(F)F)n1,3.98µM*
COc1ccc(-c2cc(-c3cnn(C)c3)cn3cncc23)cn1,10µM*
Cc1c(C(=O)Nc2cccc(C(F)(F)F)c2)sc2nc[nH]c(=O)c12,-7.8%
COCC(=O)N[C@@H]1CN(Cc2cccc(C#N)c2)CC[C@@H]1c1n[nH]c(C)n1,4.8%
SMILES,Pf Dd2 inh
CC(C)(C)OC(=O)N1CCC(c2c(C(=O)N3CCN(c4ccc(Cl)cc4)CC3)cnn2-c2ccc(F)cc2F)CC1,11.2µM*
O=C(N[C@@H]1CN(Cc2cn[nH]c2-c2ccccc2)C[C@H]1CO)C1CC1,19.7%
CC(=O)Nc1cccc(OCc2nnc(C(=O)N3CCC[C@@H]3c3ccc(Br)cc3)n2Cc2ccccc2)c1,-22.3%
O=C1NC2(CCN(Cc3ccncc3)C2)Oc2ccccc21 (centres undefined),13.6%[44.1 µM]
COCCNC(=O)c1sc2nc3n(c(=O)c2c1C)CCC3,2.9%
C[S+](=O)([O-])N1CC2(Cc3ccccc31)CN(C(=O)Cc1ccccn1)C2,25.1%
COCCCNC(=O)CCCN1C(=O)COc2ccc(C(=O)COc3cccc(C)c3C)cc21,-0.9%
CN1CCN(Cc2nc(C3(O)CCN(Cc4ccccc4)CC3)cs2)CC1,i
Cc1cnc(C2CCC2)n1CC1CCN(C(=O)Cc2cccnc2)CC1,4.3%
O=C1NC2(CCNCC2)C(=O)N1Cc1cccc(Cl)c1Cl,-4.5%
CN1CCC(N2CC[C@H](c3nc4ccccc4[nH]3)C2)CC1,23.3%[44.1 µM]
CCOC(=O)C1CCCN(C(=O)C2CCN(c3nnc(C)c4c(C)n(-c5ccccc5)nc34)CC2)C1 (centres undefined),10µM*
COc1ccc(-n2nc3c(c2NC(=O)C(=O)N2CCN(C)CC2)CSC3)cc1,11.7%
Cc1nnc(N2CCC(C(=O)NC(C)C)CC2)c2nn(-c3ccc(Cl)cc3)c(C)c12,26.6%
CCOC(=O)c1ccc(NC(=O)Cc2noc3ccc(C)cc23)cc1,-5.0%
CC1CCN(CC2CCCN(C(=O)COc3ccc(F)cc3)CC2)CC1 (centres undefined),-29.9%
COc1cccc(CN2CCc3c(cc(C(=O)N4CCN(CC(C)C)CC4)n3C)C2)c1,6.31µM*
O=C1COc2ccc(-c3ccoc3)nc2CN1Cc1ccc(C(F)(F)F)cc1,12.6µM*
COc1ccc(N(Cc2cccs2)C(=O)c2ccco2)cc1,10µM*
CN(Cc1ccccc1)c1ncccc1CNC(=O)CN1CCOC1=O,3.0%
CCOc1ccc(C(=O)NCCc2sc(-c3cccc(F)c3)nc2C)cc1OCC,18.7%
CCOC(=O)C1(Cc2cccc(OC)c2)CCCN(Cc2cnc[nH]2)C1 (centres undefined),i
Cc1ccc(C(=O)Nc2nc3n(n2)C(c2ccc(F)cc2)C=C(c2ccccc2)N3)cc1 (centres undefined),6.31µM*
O=S(=O)(c1cccc(C(F)(F)F)c1)N1CCCC(Cn2cnc3cccnc32)C1 (centres undefined),-17.2%
CN1CCC2(C1)CN(CC1CC1)c1ccc(C(=O)Nc3ccccc3)cc12 (centres undefined),-28.8%[44.1 µM]
SMILES,Pf Dd2 inh
CC(=O)Nc1ccc(-c2nnc3n2CCCC3)cc1,24.8%
Cc1ccc(-c2nnc(Nc3ccccc3)c3ccccc23)cc1S(=O)(=O)N1CCN(C)CC1,-10.8%
CCOC(=O)c1ccc(N2C(=O)c3n[nH]c(-c4cccs4)c3C2c2ccc(C(C)C)cc2)cc1 (centres undefined),-2.1%
COc1cccc(NC(=O)N[C@H]2C[C@@H](c3nc(-c4ccc(OC(F)(F)F)cc4)no3)N(C)C2)c1,i
CC(C)Oc1ccc(C(=O)N2CCC3(CC2)C(=O)N(C)c2ccccc23)cc1,8.91µM*
COc1ccccc1Nc1c2c(nc3ccc(NC(=O)c4cccc(F)c4)cc13)CCCC2,3.16µM*
Cc1nc(CN2Cc3nc(-c4cnn(Cc5ccccc5)c4)ccc3OCC2=O)cs1,10µM*
CCc1cccc(NC(=O)c2ccc3c(c2)N(CC)C2CCCCN2C3=O)c1 (centres undefined),4.47µM*
COc1ccc2c(c1)-c1nc(NC(=O)c3cc(OC)c(OC)c(OC)c3)sc1CC2,5.01µM*
COc1ccc(C2Cn3cnc(C(=O)N4CCC(C(=O)Nc5ccc(F)c(F)c5)CC4)c3CO2)cc1 (centres undefined),i
COc1cccc(CNC(=O)[C@@H]2C[C@@H](O)CN2C2CCN(C(=O)c3cccc(OC)c3)CC2)c1,-10.8%
Cc1cc(C)n(CCC(=O)NC2CCCN(c3cc(-c4ccc(Cl)cc4)[nH]n3)C2)n1 (centres undefined),i
O=C1CCN(S(=O)(=O)c2ccccc2)CCCC(c2nc(-c3ccccc3)no2)CCN1 (centres undefined),8.7%
Clc1ccccc1C1Cn2cnc(-c3nc(-c4ccncc4)no3)c2CO1 (centres undefined),5.62µM*
COCCNC(=O)CSc1c2c(nc3cc(Cl)ccc13)CCCC2,-23.5%
COc1ccc(CNC(=O)[C@@H]2Cc3nc[nH]c3CN2Cc2cc3ccccc3o2)cc1,-13.3%[44.1 µM]
CC1=C[C@@H](CN2CCC(O)CC2)[C@H](C(C)C)C[C@H]1Cc1nnc(C(C)(C)C)o1,10µM*
CC(C)CCN(C1CCOCC1)C1CCN(Cc2ccc[nH]2)CC1,3.16µM*
O=C1C[C@@H]2CCN(C(=O)c3ccccc3)C[C@@H]2CCN1CCN1CCNC1=O,-0.6%[44.1 µM]
